In PubChem BioAssay (NCI):
The panel holds about 79,000 compounds, 15% with a hit somewhere; the sample as a whole holds those more often. Activity calls are given as the source filed them. Rule as the data show it: active = growth inhibition above about 70%; inactive = the rest.

Tests used:
[1] = NCI Yeast Anticancer Drug Screen. Data for the rad52 strain (AID 147);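 also: 0% = growth of vehicle-treated control cultures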; conditions: S. cerevisiae rad52 mutant growth inhibition, stronger effect = higher value
In short: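 The repair-mutant yeast strain was incubated with compounds, then growth was read and inhibition derived relative to vehicle.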

[2] = NCI Yeast Anticancer Drug Screen. Data for the wt1 strain (AID 149);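 also: 0% = growth of vehicle-treated wt1 cultures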; conditions: S. cerevisiae wt1 strain (SPY 50644) growth inhibition, stronger effect = higher value
In short: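 Yeast wt1 strain exposed to compounds; growth inhibition measured relative to vehicle-treated controls.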

[3] = NCI Yeast Anticancer Drug Screen. Data for the rad50EPP+ strain (AID 151);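 also: 0% = growth of vehicle-treated control cultures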; conditions: S. cerevisiae rad50 mutant strain, stronger effect = higher value
In short: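 Vehicle-normalised growth inhibition; rad50EPP+ yeast strain, altered in DNA damage repair, compound-treated.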

[4] = NCI Yeast Anticancer Drug Screen. Data for the mgt1 strain (AID 153); conditions: S. cerevisiae mgt1 mutant growth inhibition, stronger effect = higher value
In short: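 Vehicle-normalized growth inhibition is determined in mgt1 yeast, a strain selected for a defined alteration in DNA repair or cell cycle control.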

[5] = NCI Yeast Anticancer Drug Screen. Data for the rad50 strain (AID 155);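 also: 0% = growth of vehicle-only cultures of the same strain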; conditions: S. cerevisiae rad50 strain growth inhibition, stronger effect = higher value
In short: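 Yeast carrying a defined DNA repair defect were exposed to test compounds, and growth was compared with vehicle-treated controls to give percent inhibition.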

[6] = NCI Yeast Anticancer Drug Screen. Data for the mec2-1 strain (AID 157); conditions: S. cerevisiae mec2-1 strain, stronger effect = higher value
In short: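 Mutant yeast (mec2-1) grown with compound; growth inhibition relative to vehicle control reported.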

[7] = NCI Yeast Anticancer Drug Screen. Data for the rad14 strain (AID 159);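 also: 0% = growth of vehicle-treated control cultures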; conditions: S. cerevisiae rad14 strain growth inhibition, stronger effect = higher value
In short: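 Yeast cells carrying a defined DNA-repair defect were exposed to compounds, and growth inhibition was calculated relative to vehicle-treated control cultures.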

[8] = NCI Yeast Anticancer Drug Screen. Data for the sgs1 mgt1 strain (AID 161);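 also: 0% = growth of cultures given vehicle only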; conditions: S. cerevisiae sgs1 mgt1 strain, stronger effect = higher value
In short: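 Compounds are added to genetically altered yeast, and growth is compared with cultures given vehicle alone to give percent inhibition.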

[9] = NCI Yeast Anticancer Drug Screen. Data for the CLN2oe strain (AID 163);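 also: 0% = growth of vehicle-only control cultures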; conditions: S. cerevisiae CLN2oe strain, stronger effect = higher value
In short: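 Compounds are applied to yeast harbouring a defined cell-cycle control change; reduced growth compared with vehicle-treated controls gives the value.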

[10] = NCI Yeast Anticancer Drug Screen. Data for the cln2 rad14 strain (AID 165);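 also: 0% = growth equal to vehicle treated cultures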; conditions: S. cerevisiae cln2 rad14 strain, stronger effect = higher value
In short: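 Readout is yeast growth inhibition versus vehicle-treated controls, using a strain with cln2 and rad14 alterations exposed to compound.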

[11] = NCI Yeast Anticancer Drug Screen. Data for the bub3 strain (AID 167); conditions: S. cerevisiae bub3 mutant strain, stronger effect = higher value
In short: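 Compounds were applied to a genetically altered yeast strain carrying a cell-cycle control defect. Growth inhibition was scored against vehicle-treated controls.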

[12] = NCI Yeast Anticancer Drug Screen. Data for the wt2 strain (AID 169);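 also: 0% = growth of vehicle-treated yeast cultures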; conditions: S. cerevisiae wt2 strain growth inhibition, stronger effect = higher value
In short: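 Against vehicle-treated controls, the growth of yeast exposed to each compound was compared, and the inhibition was recorded.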

[13] = NCI Yeast Anticancer Drug Screen. Data for the mlh1 strain (AID 171);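 also: 0% = growth of vehicle-treated control cultures of the same strain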; conditions: S. cerevisiae mlh1 strain growth inhibition, stronger effect = higher value
In short: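 Measured: yeast growth. Reference: vehicle-treated controls. Organism: strain with a defined alteration affecting DNA damage repair or cell cycle control, treated with compound.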

[14] = NCI Yeast Anticancer Drug Screen. Data for the sgs1 strain (AID 173);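 also: 0% = growth of vehicle-only control cultures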; conditions: S. cerevisiae sgs1 mutant, stronger effect = higher value
In short: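 Each compound was added to cultures of the altered yeast strain. Growth was recorded, and inhibition was derived by comparison with vehicle controls.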

[15] = NCI Yeast Anticancer Drug Screen. Data for the mlh1 rad18 strain (AID 175); conditions: S. cerevisiae mlh1 rad18 strain growth inhibition, stronger effect = higher value
In short: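 Genetically defined yeast (DNA repair-deficient) exposed to compounds; growth inhibition determined relative to vehicle.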

[16] = NCI Yeast Anticancer Drug Screen. Data for the rad18 strain (AID 177); conditions: S. cerevisiae rad18 mutant growth inhibition, stronger effect = higher value
In short: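 Vehicle-treated cultures served as the baseline for scoring compound-induced growth inhibition in DNA-repair-mutant yeast.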

[17] = at 5.0 µM (retest, dose inferred, filed as 0.5)
[18] = at 50.0 µM (retest, dose inferred, filed as 5.0)

Measured: growth inhibition

Cc1nc(Nc2ccccc2[N+](=O)[O-])sc1C(=O)CC(=O)C(=O)Nc1c(C(C)C)cccc1C(C)C
inactive: [1]; at 1.2 µM -2% | [1]; at 3.7 µM -2% | [1]; at 11.0 µM -1% | [1]; at 33.0 µM -5% | [1]; at 100.0 µM 1% | [2]; at 1.2 µM 2% | [2]; at 3.7 µM 4% | [2]; at 11.0 µM 3% | [2]; at 33.0 µM 5% | [2]; at 100.0 µM 4% | [3]; at 1.2 µM 5% | [3]; at 3.7 µM 17% | [3]; at 11.0 µM 37% | [3]; at 33.0 µM 50% | [3]; at 100.0 µM 59% | [4]; at 1.2 µM -1% | [4]; at 3.7 µM 0% | [4]; at 11.0 µM 0% | [4]; at 33.0 µM -11% | [4]; at 100.0 µM -1% | [5]; at 1.2 µM -5% | [5]; at 3.7 µM -16% | [5]; [17] 10% | [5]; at 11.0 µM -17% | [5]; at 33.0 µM 2% | [5]; [18] 1% | [5]; at 50.0 µM -1.6% | [5]; at 100.0 µM 3% | [6]; at 1.2 µM 2% | [6]; at 3.7 µM 4% | [6]; [17] 3% | [6]; at 11.0 µM 3% | [6]; at 33.0 µM 6% | [6]; [18] 8% | [6]; at 50.0 µM 17.9% | [6]; at 100.0 µM 6% | [7]; at 1.2 µM 0% | [7]; at 3.7 µM -2% | [7]; at 11.0 µM 1% | [7]; at 33.0 µM 0% | [7]; at 100.0 µM 3% | [8]; [17] 7% | [8]; [18] 11% | [8]; at 50.0 µM 34% | [9]; at 1.2 µM 3% | [9]; at 3.7 µM 1% | [9]; at 11.0 µM 4% | [9]; at 33.0 µM 11% | [9]; at 100.0 µM 12% | [10]; [17] 35% | [10]; [18] 12% | [10]; at 50.0 µM 47.1% | [11]; at 1.2 µM 3% | [11]; at 3.7 µM 5% | [11]; [17] -3% | [11]; at 11.0 µM 7% | [11]; at 33.0 µM 12% | [11]; [18] 33% | [11]; at 50.0 µM 41.2% | [11]; at 100.0 µM 12% | [12]; at 1.2 µM -1% | [12]; at 3.7 µM 0% | [12]; at 11.0 µM 0% | [12]; at 33.0 µM 2% | [12]; at 100.0 µM 0% | [13]; at 1.2 µM 2% | [13]; at 3.7 µM 3% | [13]; at 11.0 µM 5% | [13]; at 33.0 µM 5% | [13]; at 100.0 µM 5% | [14]; at 1.2 µM 2% | [14]; at 3.7 µM 4% | [14]; at 11.0 µM 2% | [14]; at 33.0 µM 7% | [14]; at 100.0 µM 6% | [15]; [17] 4% | [15]; [18] 14% | [15]; at 50.0 µM -5.1% | [16]; at 1.2 µM -3% | [16]; at 3.7 µM 1% | [16]; at 11.0 µM 1% | [16]; at 33.0 µM 0% | [16]; at 100.0 µM -3%

COc1oc(C(=O)NC2CCCCC2)c(-c2ccc(Cl)cc2)c1S(=O)(=O)c1ccccc1
active: [1]; at 33.0 µM 87% | [1]; at 100.0 µM 84% | [2]; at 33.0 µM 91% | [2]; at 100.0 µM 87% | [4]; at 33.0 µM 89% | [4]; at 100.0 µM 86% | [5]; at 33.0 µM 83% | [5]; [18] 92% | [5]; at 50.0 µM 75.1% | [5]; at 100.0 µM 78% | [6]; at 11.0 µM 70% | [6]; at 33.0 µM 92% | [6]; [18] 91% | [6]; at 50.0 µM 78.8% | [6]; at 100.0 µM 88% | [7]; at 33.0 µM 82% | [7]; at 100.0 µM 74% | [8]; [18] 88% | [8]; at 50.0 µM 78.2% | [9]; at 33.0 µM 91% | [9]; at 100.0 µM 83% | [10]; [18] 87% | [10]; at 50.0 µM 76.9% | [11]; at 33.0 µM 90% | [11]; [18] 88% | [11]; at 50.0 µM 72.5% | [11]; at 100.0 µM 84% | [12]; at 11.0 µM 89% | [12]; at 33.0 µM 91% | [12]; at 100.0 µM 82% | [13]; at 33.0 µM 84% | [13]; at 100.0 µM 81% | [14]; at 33.0 µM 89% | [14]; at 100.0 µM 84% | [15]; [18] 84% | [16]; at 33.0 µM 85% | [16]; at 100.0 µM 80%
inactive: [1]; at 1.2 µM -5% | [1]; at 3.7 µM 7% | [1]; at 11.0 µM 56% | [2]; at 1.2 µM -19% | [2]; at 3.7 µM -5% | [2]; at 11.0 µM 68% | [3]; at 1.2 µM -22% | [3]; at 3.7 µM -19% | [3]; at 11.0 µM -18% | [3]; at 33.0 µM -5% | [3]; at 100.0 µM -11% | [4]; at 1.2 µM -21% | [4]; at 3.7 µM -17% | [4]; at 11.0 µM 60% | [5]; at 1.2 µM -29% | [5]; at 3.7 µM -2% | [5]; [17] 64% | [5]; at 11.0 µM 48% | [6]; at 1.2 µM 1% | [6]; at 3.7 µM 3% | [6]; [17] 22% | [7]; at 1.2 µM -22% | [7]; at 3.7 µM -17% | [7]; at 11.0 µM 23% | [8]; [17] -10% | [9]; at 1.2 µM -1% | [9]; at 3.7 µM 0% | [9]; at 11.0 µM 30% | [10]; [17] 15% | [11]; at 1.2 µM -18% | [11]; at 3.7 µM -25% | [11]; [17] 8% | [11]; at 11.0 µM 47% | [12]; at 1.2 µM -1% | [12]; at 3.7 µM 22% | [13]; at 1.2 µM -20% | [13]; at 3.7 µM -7% | [13]; at 11.0 µM 41% | [14]; at 1.2 µM -4% | [14]; at 3.7 µM -1% | [14]; at 11.0 µM 52% | [15]; [17] 16% | [15]; at 50.0 µM 45.4% | [16]; at 1.2 µM -6% | [16]; at 3.7 µM -1% | [16]; at 11.0 µM 46%

CCOC(=O)C1=C(C)NC(C)=C(C(=O)OCCNC(=O)c2ccc(N=[N+]=[N-])cc2)C1c1ccccc1C(F)(F)F (stereo unspecified)
inactive: [1]; at 1.2 µM 4% | [1]; at 3.7 µM 4% | [1]; at 11.0 µM 13% | [1]; at 33.0 µM 24% | [1]; at 100.0 µM 39% | [2]; at 1.2 µM 1% | [2]; at 3.7 µM 0% | [2]; at 11.0 µM -2% | [2]; at 33.0 µM 2% | [2]; at 100.0 µM 21% | [3]; at 1.2 µM -1% | [3]; at 3.7 µM 0% | [3]; at 11.0 µM 1% | [3]; at 33.0 µM 3% | [3]; at 100.0 µM -11% | [4]; at 1.2 µM -2% | [4]; at 3.7 µM -3% | [4]; at 11.0 µM -2% | [4]; at 33.0 µM 12% | [4]; at 100.0 µM 24% | [5]; at 1.2 µM 1% | [5]; at 3.7 µM -1% | [5]; [17] 3% | [5]; at 11.0 µM 17% | [5]; at 33.0 µM 39% | [5]; [18] 18% | [5]; at 50.0 µM 40.1% | [5]; at 100.0 µM 41% | [6]; at 1.2 µM 1% | [6]; at 3.7 µM 4%
